Experimental data: PubChem BioAssay (NCI)
This is part of a sample that, as a whole, favours compounds with a hit. Of some 83,000 tested, about 20% had one in any assay.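 Testing used 96-well plates and a 48-hour single-concentration exposure. Example: -40 means 40% of the starting cells died.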 Unmarked numbers belong to inactive results. Activity calls are given as the source filed them. Rule for the calls: active = growth percent below 10; inactive = the rest.

Legend:
Assay in all cases: NCI-60 one-dose screen, 48 h (100 = growth as untreated, 0 = no growth, -100 = all killed)
Settings in all cases: 10 µM unless noted
[1] = tested on: NCI-H23 lung
[2] = tested on: NCI-H226 lung
[3] = tested on: NCI-H322M lung
[4] = tested on: HOP-62 NSCLC
[5] = tested on: NCI-H460 lung
[6] = tested on: HOP-92 NSCLC
[7] = tested on: NCI-H522 lung
[8] = tested on: A549/ATCC NSCLC
[9] = tested on: 786-0 renal
[10] = tested on: COLO 205 colon
[11] = tested on: DU-145 prostate
[12] = tested on: K-562 leukemia
[13] = tested on: MALME-3M melanoma
[14] = tested on: MDA-MB-231 breast
[15] = tested on: RXF 393 renal
[16] = tested on: SF-268 CNS
[17] = tested on: SF-295 CNS
[18] = tested on: SF-539 CNS
[19] = tested on: UACC-257 melanoma
[20] = tested on: M14 melanoma

Row | Structure (SMILES) | growth [1] | growth [2] | growth [3] | growth [4] | growth [5] | growth [6] | growth [7] | growth [8] | growth [9] | growth [10] | growth [11] | growth [12] | growth [13] | growth [14] | growth [15] | growth [16] | growth [17] | growth [18] | growth [19] | growth [20]
1 | Nc1c2c(nc3ccc(Br)cc13)CC(c1ccccc1)CC2=O (stereo not given) | 37.7% | 71.2% | 49.1% | 48.9% | 17.1% | 77.9% | 35.6% | 48.5% | 49.6% | 18.6% | 24.2% | 13.4% | 51.9% | 59.6% | 21.8% | 73.3% | 9.76% (active) | 20% | 86.3% | 17.8%
2 | COc1ccc(CCN2C(=O)C(C)(C)SC2=S)cc1OC | 101% | 105% | 103% | 103% | 105% | 102% | 93.8% | 101% | 102% | 111% | 98.8% | 100% | 96.2% | 97.5% | 109% | 94.7% | 96.8% | 105% | 98.9% | 98.4%
3 | CCCCC[C@H]1C/C=C2/C(=O)C=C[C@@H]2C/C=C\CCCC(=O)O[C@@H](CCCCC)C/C=C2/C(=O)C=C[C@@H]2C/C=C\CCCC(=O)O1 | -72.7% (active) | -61.2% (active) | -85.7% (active) | -74.4% (active) | -54.7% (active) | -68.8% (active) | -81.7% (active) | -43.5% (active) | -86.8% (active) | -81.7% (active) | -93.1% (active) | -45.3% (active) | -78.4% (active) | -50.1% (active) | -92.4% (active) | -78.7% (active) | -45% (active) | -89.5% (active) | -61.7% (active) | -82.8% (active)
4 | C=C(C)[C@@H]1CC[C@]2(c3nnc(-c4ccncc4)o3)CC[C@]3(C)[C@H](CC[C@@H]4[C@@]5(C)CCC(=O)NC(C)(C)[C@@H]5CC[C@]43C)[C@@H]12 | 94.7% | 87.8% | 94.3% | 97.9% | 98.5% | 71.9% | 93.9% | 92.8% | 96.2% | 109% | 108% | 80.5% | 101% | 89.8% | 97.9% | 89.5% | 99.4% | 96.9% | 97.9% | 99%
5 | Nc1ccccc1NC(=O)c1ccc(CN2CCC/C(=C\c3ccccn3)C2=O)cc1 | 29.3% | 52.8% | 39.8% | 41.8% | 17.9% | 46% | 21.1% | 26.2% | 44.5% | 1.53% (active) | 45.9% | 9.55% (active) | 20.9% | 45.3% | 2.96% (active) | 25% | -2.97% (active) | 27.4% | 26.3% | 12.3%
6 | C=C1C(=O)O[C@H]2[C@H]1CC/C(COC(=O)NCCc1c[nH]c3ccccc13)=C\CC[C@@]1(C)O[C@@H]21 | 59.5% | 57.3% | 83.2% | 57.7% | 54.2% | -52% (active) | -85.7% (active) | 66.9% | -50.3% (active) | -38.2% (active) | 11.7% | 0.512% (active) | -33.5% (active) | -19.3% (active) | -89.3% (active) | 62.3% | 83.4% | -35.6% (active) | 63.3% | -52.1% (active)
7 | Cn1cc(-c2csc(-c3cn(CCN)c4ccc(Br)cc34)n2)c2cccnc21 | 78.4% | 85.1% | 75.3% | 67.2% | 16.4% | 45.9% | 90.6% | 37.5% | 73.1% | -5.13% (active) | 58.5% | 18.1% | 97.5% | 62.4% | 75.6% | 78.4% | 100% | 82.5% | 92.8% | 86.1%
8 | CC(C)(C)c1[nH]nc2c1C(c1cc3ccccc3[nH]c1=O)Nc1cc(C(=O)OCc3ccccc3)ccc1N2 (stereo not given) | 69% | 74.8% | 63% | 65.1% | 19.4% | 87.7% | 74.6% | 41.6% | 49.4% | 84.3% | 65% | 17.1% | 58.7% | 63.3% | 59.7% | 58.9% | 30.3% | 66.1% | 69.7% | 55.6%
9 | COc1cc2nc(Cl)nc(Nc3cccc(C(=O)/C=C/c4ccc(F)cc4)c3)c2cc1OC | 76% | 73.2% | 86.5% | 85.9% | 95.4% | 75.3% | 73.4% | 70.2% | 57.7% | 89.5% | 85.7% | 7.78% (active) | 81.2% | 62.4% | 69.4% | 89.6% | 74.1% | 25.8% | 102% | 62%
10 | O=C(Nc1ccc(/C=C2\SC(=O)N(Cc3ccc(OC(F)(F)F)cc3)C2=O)cc1)c1ccc(Cl)c([N+](=O)[O-])c1 | 80.8% | 83.4% | 42.7% | 57.8% | 94.6% | 86.4% | 83% | 85% | 99.6% | 55.1% | 72.7% | 46.4% | 98.4% | 53.2% | 83.5% | 62.7% | 96.1% | 77.2% | 80.1% | 104%
11 | OCC1OC(n2cnc3c(Cl)ncnc32)CC1O (stereo not given) | 118% | 97.7% | 101% | 114% | 104% | 89.5% | 101% | 104% | 107% | 104% | 113% | 103% | 97.5% | 106% | 103% | 99.1% | 114% | 96.2% | 110% | 104%
12 | NNC(=O)c1nc2ccccc2[nH]1 | 93.3% | 116% | 107% | 97.4% | 108% | 98.5% | 96.8% | 61.3% | 102% | 103% | 112% | 87.2% | 107% | 103% | 124% | 102% | 104% | 103% | 65.9% | 92.4%
13 | COc1cc(/C=N/Nc2ncnc3c2c(C)nn3-c2ccc(F)cc2)ccc1O | 90.6% | 102% | 85.6% | 106% | 88.1% | 60.5% | 72.9% | 97.6% | 88.6% | 104% | 87.6% | 75.8% | 112% | 84.5% | 95.1% | 71% | 106% | 96.2% | 114% | 102%
14 | COC(=O)[C@]12CC[C@@H](C(=O)/C=C/c3cccnc3)[C@@H]1[C@H]1CC[C@@H]3[C@@]4(C)C/C(=C/c5cccnc5)C(=O)C(C)(C)[C@@H]4CC[C@@]3(C)[C@]1(C)CC2 | -48.3% (active) | -44.4% (active) | -80.7% (active) | -85.6% (active) | -78.4% (active) | -79.9% (active) | -59.7% (active) | -9.34% (active) | -92.3% (active) | -45.1% (active) | -67.8% (active) | -21.6% (active) | -95.2% (active) | -81.3% (active) | -93.6% (active) | -80.8% (active) | -98.5% (active) | -96.5% (active) | -58.9% (active) | -80.3% (active)
15 | N#CC1=C(N)Oc2c(c(N)nn2-c2ccccc2)C1c1ccc(Cl)cc1Cl (stereo not given) | 103% | 102% | 104% | 92.8% | 106% | 86.9% | 90.5% | 108% | 102% | 120% | 105% | 89.6% | 104% | 97.4% | 109% | 92% | 106% | 94.3% | 104% | 96.7%
